{"source": "PubChem BioAssay (NCI)", "key": {"[1]": {"test": "NCI Yeast Anticancer Drug Screen. Data for the rad52 strain (AID 147);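 note: 0% = growth of vehicle-treated control cultures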", "settings": "S. cerevisiae rad52 mutant growth inhibition, hits give high values", "method_in_brief": "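The repair-mutant yeast strain was incubated with compounds, then growth was read and inhibition derived relative to vehicle.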"}, "[2]": {"test": "NCI Yeast Anticancer Drug Screen. Data for the wt1 strain (AID 149);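 note: 0% = growth of vehicle-treated wt1 cultures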", "settings": "S. cerevisiae wt1 strain (SPY 50644) growth inhibition, hits give high values", "method_in_brief": "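Measured: growth of wt1 yeast under compound versus vehicle treatment, reported as inhibition.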"}, "[3]": {"test": "NCI Yeast Anticancer Drug Screen. Data for the rad50EPP+ strain (AID 151);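 note: 0% = growth of vehicle-treated control cultures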", "settings": "S. cerevisiae rad50 mutant strain, hits give high values", "method_in_brief": "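Vehicle-normalised growth inhibition; rad50EPP+ yeast strain, altered in DNA damage repair, compound-treated.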"}, "[4]": {"test": "NCI Yeast Anticancer Drug Screen. Data for the mgt1 strain (AID 153)", "settings": "S. cerevisiae mgt1 mutant growth inhibition, hits give high values", "method_in_brief": "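Vehicle-normalized growth inhibition is determined in mgt1 yeast, a strain selected for a defined alteration in DNA repair or cell cycle control.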"}, "[5]": {"test": "NCI Yeast Anticancer Drug Screen. Data for the rad50 strain (AID 155);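 note: 0% = growth of vehicle-only cultures of the same strain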", "settings": "S. cerevisiae rad50 strain growth inhibition, hits give high values", "method_in_brief": "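Growth of the mutant yeast was measured after compound exposure and referenced to vehicle-treated cultures.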"}, "[6]": {"test": "NCI Yeast Anticancer Drug Screen. Data for the mec2-1 strain (AID 157)", "settings": "S. cerevisiae mec2-1 strain, hits give high values", "method_in_brief": "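Mutant yeast (mec2-1) grown with compound; growth inhibition relative to vehicle control reported.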"}, "[7]": {"test": "NCI Yeast Anticancer Drug Screen. Data for the rad14 strain (AID 159);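 note: 0% = growth of vehicle-treated control cultures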", "settings": "S. cerevisiae rad14 strain growth inhibition, hits give high values", "method_in_brief": "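Here, inhibition of yeast growth was measured after compound exposure, using a strain with a genetic defect in DNA damage repair and vehicle-treated cultures as the reference.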"}, "[8]": {"test": "NCI Yeast Anticancer Drug Screen. Data for the sgs1 mgt1 strain (AID 161);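 note: 0% = growth of cultures given vehicle only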", "settings": "S. cerevisiae sgs1 mgt1 strain, hits give high values", "method_in_brief": "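Percent growth inhibition was derived by comparing compound-exposed mutant yeast with vehicle-exposed cultures. The strain carries alterations in DNA damage repair.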"}, "[9]": {"test": "NCI Yeast Anticancer Drug Screen. Data for the CLN2oe strain (AID 163);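 note: 0% = growth of vehicle-only control cultures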", "settings": "S. cerevisiae CLN2oe strain, hits give high values", "method_in_brief": "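Compounds are applied to yeast harbouring a defined cell-cycle control change; reduced growth compared with vehicle-treated controls gives the value.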"}, "[10]": {"test": "NCI Yeast Anticancer Drug Screen. Data for the cln2 rad14 strain (AID 165);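 note: 0% = growth equal to vehicle treated cultures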", "settings": "S. cerevisiae cln2 rad14 strain, hits give high values", "method_in_brief": "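Readout is yeast growth inhibition versus vehicle-treated controls, using a strain with cln2 and rad14 alterations exposed to compound.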"}, "[11]": {"test": "NCI Yeast Anticancer Drug Screen. Data for the bub3 strain (AID 167)", "settings": "S. cerevisiae bub3 mutant strain, hits give high values", "method_in_brief": "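Whole-cell yeast assay. The mutant strain was incubated with compounds, and growth inhibition was determined by comparison with vehicle-treated cells.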"}, "[12]": {"test": "NCI Yeast Anticancer Drug Screen. Data for the wt2 strain (AID 169);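 note: 0% = growth of vehicle-treated yeast cultures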", "settings": "S. cerevisiae wt2 strain growth inhibition, hits give high values", "method_in_brief": "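Against vehicle-treated controls, the growth of yeast exposed to each compound was compared, and the inhibition was recorded.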"}, "[13]": {"test": "NCI Yeast Anticancer Drug Screen. Data for the mlh1 strain (AID 171);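 note: 0% = growth of vehicle-treated control cultures of the same strain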", "settings": "S. cerevisiae mlh1 strain growth inhibition, hits give high values", "method_in_brief": "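Measured: yeast growth. Reference: vehicle-treated controls. Organism: strain with a defined alteration affecting DNA damage repair or cell cycle control, treated with compound.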"}, "[14]": {"test": "NCI Yeast Anticancer Drug Screen. Data for the mlh1 rad18 strain (AID 175)", "settings": "S. cerevisiae mlh1 rad18 strain growth inhibition, hits give high values", "method_in_brief": "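Genetically defined yeast (DNA repair-deficient) exposed to compounds; growth inhibition determined relative to vehicle.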"}, "[15]": {"settings": "at 5.0 µM (retest, dose inferred, filed as 0.5)"}, "[16]": {"settings": "at 50.0 µM (retest, dose inferred, filed as 5.0)"}}, "note": "The panel holds about 79,000 compounds, 15% with a hit somewhere; the sample as a whole holds those more often. Values without a mark were called inactive. Active and inactive are the calls of the source. Cut-off read from the data, not from the text of the source: active = growth inhibition above about 70%; inactive = the rest.", "data": [{"smiles": "O=S(=O)(c1cc(Cl)ccc1O)c1cc(Cl)ccc1O", "values": [{"measurement": "growth inhibition", "setting": "[1]; at 1.2 µM", "value": 24, "unit": "%"}, {"measurement": "growth inhibition", "setting": "[1]; at 3.7 µM", "value": "91% (active)"}, {"measurement": "growth inhibition", "setting": "[1]; at 11.0 µM", "value": "99% (active)"}, {"measurement": "growth inhibition", "setting": "[1]; at 33.0 µM", "value": "99% (active)"}, {"measurement": "growth inhibition", "setting": "[1]; at 100.0 µM", "value": "99% (active)"}, {"measurement": "growth inhibition", "setting": "[2]; at 1.2 µM", "value": 1, "unit": "%"}, {"measurement": "growth inhibition", "setting": "[2]; at 3.7 µM", "value": "89% (active)"}, {"measurement": "growth inhibition", "setting": "[2]; at 11.0 µM", "value": "99% (active)"}, {"measurement": "growth inhibition", "setting": "[2]; at 33.0 µM", "value": "99% (active)"}, {"measurement": "growth inhibition", "setting": "[2]; at 100.0 µM", "value": "99% (active)"}, {"measurement": "growth inhibition", "setting": "[3]; at 1.2 µM", "value": -1, "unit": "%"}, {"measurement": "growth inhibition", "setting": "[3]; at 3.7 µM", "value": 5, "unit": "%"}, {"measurement": "growth inhibition", "setting": "[3]; at 11.0 µM", "value": 12, "unit": "%"}, {"measurement": "growth inhibition", "setting": "[3]; at 33.0 µM", "value": 14, "unit": "%"}, {"measurement": "growth inhibition", "setting": "[3]; at 100.0 µM", "value": 45, "unit": "%"}, {"measurement": "growth inhibition", "setting": "[4]; at 1.2 µM", "value": 15, "unit": "%"}, {"measurement": "growth inhibition", "setting": "[4]; at 3.7 µM", "value": "92% (active)"}, {"measurement": "growth inhibition", "setting": "[4]; at 11.0 µM", "value": "99% (active)"}, {"measurement": "growth inhibition", "setting": "[4]; at 33.0 µM", "value": "99% (active)"}, {"measurement": "growth inhibition", "setting": "[4]; at 100.0 µM", "value": "99% (active)"}, {"measurement": "growth inhibition", "setting": "[5]; at 1.2 µM", "value": 27, "unit": "%"}, {"measurement": "growth inhibition", "setting": "[5]; at 3.7 µM", "value": "91% (active)"}, {"measurement": "growth inhibition", "setting": "[5]; [15]", "value": 52, "unit": "%"}, {"measurement": "growth inhibition", "setting": "[5]; at 11.0 µM", "value": "98% (active)"}, {"measurement": "growth inhibition", "setting": "[5]; at 33.0 µM", "value": "97% (active)"}, {"measurement": "growth inhibition", "setting": "[5]; [16]", "value": "99% (active)"}, {"measurement": "growth inhibition", "setting": "[5]; at 50.0 µM", "value": "99.5% (active)"}, {"measurement": "growth inhibition", "setting": "[5]; at 100.0 µM", "value": "99% (active)"}, {"measurement": "growth inhibition", "setting": "[6]; at 1.2 µM", "value": 30, "unit": "%"}, {"measurement": "growth inhibition", "setting": "[6]; at 3.7 µM", "value": "93% (active)"}, {"measurement": "growth inhibition", "setting": "[6]; [15]", "value": 35, "unit": "%"}, {"measurement": "growth inhibition", "setting": "[6]; at 11.0 µM", "value": "99% (active)"}, {"measurement": "growth inhibition", "setting": "[6]; at 33.0 µM", "value": "98% (active)"}, {"measurement": "growth inhibition", "setting": "[6]; [16]", "value": "100% (active)"}, {"measurement": "growth inhibition", "setting": "[6]; at 50.0 µM", "value": "99.7% (active)"}, {"measurement": "growth inhibition", "setting": "[6]; at 100.0 µM", "value": "100% (active)"}, {"measurement": "growth inhibition", "setting": "[7]; at 1.2 µM", "value": 9, "unit": "%"}, {"measurement": "growth inhibition", "setting": "[7]; at 3.7 µM", "value": "96% (active)"}, {"measurement": "growth inhibition", "setting": "[7]; at 11.0 µM", "value": "99% (active)"}, {"measurement": "growth inhibition", "setting": "[7]; at 33.0 µM", "value": "99% (active)"}, {"measurement": "growth inhibition", "setting": "[7]; at 100.0 µM", "value": "100% (active)"}, {"measurement": "growth inhibition", "setting": "[8]; [15]", "value": "75% (active)"}, {"measurement": "growth inhibition", "setting": "[8]; [16]", "value": "100% (active)"}, {"measurement": "growth inhibition", "setting": "[8]; at 50.0 µM", "value": "99.5% (active)"}, {"measurement": "growth inhibition", "setting": "[9]; at 1.2 µM", "value": 23, "unit": "%"}, {"measurement": "growth inhibition", "setting": "[9]; at 3.7 µM", "value": "89% (active)"}, {"measurement": "growth inhibition", "setting": "[9]; at 11.0 µM", "value": "99% (active)"}, {"measurement": "growth inhibition", "setting": "[9]; at 33.0 µM", "value": "100% (active)"}, {"measurement": "growth inhibition", "setting": "[9]; at 100.0 µM", "value": "99% (active)"}, {"measurement": "growth inhibition", "setting": "[10]; [15]", "value": 23, "unit": "%"}, {"measurement": "growth inhibition", "setting": "[10]; [16]", "value": "99% (active)"}, {"measurement": "growth inhibition", "setting": "[10]; at 50.0 µM", "value": "98.9% (active)"}, {"measurement": "growth inhibition", "setting": "[11]; at 1.2 µM", "value": 20, "unit": "%"}, {"measurement": "growth inhibition", "setting": "[11]; at 3.7 µM", "value": "91% (active)"}, {"measurement": "growth inhibition", "setting": "[11]; [15]", "value": 48, "unit": "%"}, {"measurement": "growth inhibition", "setting": "[11]; at 11.0 µM", "value": "98% (active)"}, {"measurement": "growth inhibition", "setting": "[11]; at 33.0 µM", "value": "99% (active)"}, {"measurement": "growth inhibition", "setting": "[11]; [16]", "value": "99% (active)"}, {"measurement": "growth inhibition", "setting": "[11]; at 50.0 µM", "value": "99.4% (active)"}, {"measurement": "growth inhibition", "setting": "[11]; at 100.0 µM", "value": "99% (active)"}, {"measurement": "growth inhibition", "setting": "[12]; at 1.2 µM", "value": 7, "unit": "%"}, {"measurement": "growth inhibition", "setting": "[12]; at 3.7 µM", "value": "85% (active)"}, {"measurement": "growth inhibition", "setting": "[12]; at 11.0 µM", "value": "97% (active)"}, {"measurement": "growth inhibition", "setting": "[12]; at 33.0 µM", "value": "99% (active)"}, {"measurement": "growth inhibition", "setting": "[12]; at 100.0 µM", "value": "100% (active)"}, {"measurement": "growth inhibition", "setting": "[13]; at 1.2 µM", "value": 21, "unit": "%"}, {"measurement": "growth inhibition", "setting": "[13]; at 3.7 µM", "value": "85% (active)"}, {"measurement": "growth inhibition", "setting": "[13]; at 11.0 µM", "value": "99% (active)"}, {"measurement": "growth inhibition", "setting": "[13]; at 33.0 µM", "value": "99% (active)"}, {"measurement": "growth inhibition", "setting": "[13]; at 100.0 µM", "value": "99% (active)"}, {"measurement": "growth inhibition", "setting": "[14]; [15]", "value": "82% (active)"}, {"measurement": "growth inhibition", "setting": "[14]; [16]", "value": "99% (active)"}, {"measurement": "growth inhibition", "setting": "[14]; at 50.0 µM", "value": "99.7% (active)"}]}]}
